Reference: ChEMBL document CHEMBL1201862, “PubChem BioAssay data set” (2004)

Target: T1, Thyroid hormone receptor beta (Homo sapiens) (UniProt P10828)
T1 sequence (whole entry): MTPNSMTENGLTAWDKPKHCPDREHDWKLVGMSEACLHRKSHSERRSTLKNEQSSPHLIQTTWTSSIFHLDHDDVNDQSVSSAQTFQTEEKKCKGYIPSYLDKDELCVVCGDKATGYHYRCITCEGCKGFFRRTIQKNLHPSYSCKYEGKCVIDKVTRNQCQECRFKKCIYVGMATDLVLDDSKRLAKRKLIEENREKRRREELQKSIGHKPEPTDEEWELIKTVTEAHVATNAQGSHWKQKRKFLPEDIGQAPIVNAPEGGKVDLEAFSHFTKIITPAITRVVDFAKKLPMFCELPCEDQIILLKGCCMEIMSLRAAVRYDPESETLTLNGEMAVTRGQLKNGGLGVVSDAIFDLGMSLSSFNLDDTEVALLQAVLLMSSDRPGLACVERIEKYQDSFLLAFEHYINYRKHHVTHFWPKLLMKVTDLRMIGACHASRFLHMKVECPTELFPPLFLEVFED
Assay: qHTS Assay for Inhibitors of the Interaction of Thyroid Hormone Receptor and Steroid Receptor Coregulator 2: Probe Summary. [Related pubchem assays (depositor defined):AID1469, AID1479, AID1567, AID1568, AID1570, AID1571, AID1573, AID2444, AID2447, AID2448, AID2449, AID2455, AID2479, AID2487, AID2490, AID2552]; call rule not given here
Type: functional

Compound | Potency
CC(OC(=O)c1ccc(S(C)(=O)=O)c([N+](=O)[O-])c1)C(=O)NC1C2CC3CC(C2)CC1C3 (centres undefined) | 1400 nM (active)
CCCC1CCN(C(=O)COC(=O)c2ccc(S(C)(=O)=O)c([N+](=O)[O-])c2)CC1 | 3300 nM (active)
CCC(OC(=O)c1ccc(S(C)(=O)=O)c([N+](=O)[O-])c1)C(=O)NC1C2CC3CC(C2)CC1C3 (centres undefined) | 1100 nM (active)
CC1CCN(C(=O)COC(=O)c2ccc(S(C)(=O)=O)c([N+](=O)[O-])c2)CC1 | 9800 nM (active)
